# An excerpt weighted towards active compounds, which were near 2% of everything screened.
# S1P4 antagonist: human S1P4 receptor antagonism. AID 1510. S1P4-expressing cells, antagonist mode, reporter read-out. inhibition, % at 4.98 µM. O95977. hit rate 0.26% among 220,000; in the data active = inhibition above about 29%;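 also: 0% = wells stimulated with agonist and 100% = vehicle wells without agonist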
# S1P3 antag: blocks the human S1P3 receptor. Q99500. CHO S1P3 NFAT-BLA reporter, FRET fluorescence, antagonist mode. inhibition, % at 4.98 µM. hit rate 0.27% among 170,000. AID 485;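 active = inhibition above the plate cutoff, the mean inhibition of test wells on that plate plus 3 SD, cut at about 28% in these data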;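 also: cells challenged with S1P at its EC80 of 0.8 µM; blue over green emission ratio from cleaved BLA substrate after 4 h stimulation; 0% = S1P-stimulated wells and 100% = unstimulated DMSO-only wells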
# Target sequence (Q99500 whole entry, looked up): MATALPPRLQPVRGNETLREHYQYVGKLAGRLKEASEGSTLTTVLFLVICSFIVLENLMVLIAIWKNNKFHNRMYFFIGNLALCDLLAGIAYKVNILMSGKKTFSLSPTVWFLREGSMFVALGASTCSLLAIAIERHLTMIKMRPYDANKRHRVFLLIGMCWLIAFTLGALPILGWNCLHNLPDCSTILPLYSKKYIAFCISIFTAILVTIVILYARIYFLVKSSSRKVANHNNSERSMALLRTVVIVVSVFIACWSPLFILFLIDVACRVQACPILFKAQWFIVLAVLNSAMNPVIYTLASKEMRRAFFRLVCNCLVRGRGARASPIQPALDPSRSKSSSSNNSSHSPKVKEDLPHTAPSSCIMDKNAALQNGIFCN
# EP2 modulator: EP2 receptor (human) modulation | P43116 | EP2-expressing cells, cAMP HTRF FRET, PGE2 co-stimulation | induction, % at 25 µM | hit rate 0.83% among 260,000 | AID 940;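 active = compounds whose cAMP rise, as percent of the full-agonist control response, exceeds 60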;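 also: rat C6 glioma line stably carrying human EP2 under a CMV promoter; the protocol text gives 20 µM as final concentration; 100% = response of wells given 1 µM PGE2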
# EP2 antag: inhibitors of human EP2 prostaglandin E2 receptor. AID 1422. inhibition, % at 25 µM. hit rate 0.52% among 260,000. C6 glioma cells expressing human EP2, cAMP TR-FRET; cells stimulated with saturating PGE2;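 active = percent inhibition above 40 after rounding to a whole number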;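 also: rat C6 glioma host cells with rolipram phosphodiesterase inhibitor present; the protocol text gives 20 µM as final concentration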
# S1P4 agonist: agonists of human S1P4 receptor | S1P4-expressing cell line, agonist reporter assay | O95977 | hit rate 0.35% among 220,000 | AID 1509 | activation, % at 4.98 µM; in the data active = activation above about 11%;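 also: 0% = DMSO vehicle and 100% = reference agonist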
# S1P4 agonist cf: confirmation of human S1P4 receptor agonists; hit rate 7% among 740; shares compounds with S1P4 agonist; activation, % at 4.98 µM; S1P4 agonist cell-based reporter assay; in the data active = activation above about 12%;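 also: 0% = vehicle and 100% = full reference agonist response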
# S1P1 agonist: activates human S1P1, counter-screen for S1P4 agonists. shares compounds with S1P4 agonist. S1P1 agonist cell-based assay, activation. activation, % at 4.98 µM. hit rate 4% among 740; in the data active = activation above about 21%;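 also: 0% = vehicle wells and 100% = reference agonist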
# * hit, by the source's call; . = not tested or not shown.
SMILES,S1P4 antagonist,S1P3 antag,EP2 modulator,EP2 antag,S1P4 agonist,S1P4 agonist cf,S1P1 agonist
Cc1ccc(-c2csc(/C(C#N)=C(\O)CCl)n2)cc1,-23,3,-50,8,20*,-3,-5
N#CCCN(/N=C/c1cccnc1)C1=NS(=O)(=O)c2ccccc21,-4,1,28,6,47*,-1,3
CC(=O)N1N=C(c2ccc(Cl)cc2)CC1c1ccco1 (centres undefined),-6,7,-5,8,1,.,.
CN1CCN(C(=O)C(N)Cc2ccccc2)CC1 (centres undefined),4,-7,-38,3,18*,-2,-1
Cc1ccc(NC(=O)Cn2cc3c(n2)CCC(C)C3)cc1 (centres undefined),3,-23,-9,6,27*,-2,-7
CC1(C)Cc2c(sc3c2c(=N)n(Cc2ccco2)c(=O)n3Cc2ccccc2)CO1,1,42,59,5,-1,.,.
CN1CCN(Cc2c(O)ccc3occ(C(=O)c4ccccc4)c23)CC1,3,-5,1,8,-1,.,.
O=S(=O)(CCNCc1cccs1)c1ccc(Cl)cc1,8,-15,-5,9,36*,-2,-2
O=C(NCCc1ccccc1)[C@@H]1C=CCN1C(=O)c1ccc(F)cc1,.,.,6,9,.,.,.
CC1(C)CC(C(CCN(Cc2ccccc2)C(=O)c2ccco2)c2ccc(F)cc2)CCO1 (centres undefined),-19,-8,42,2,0,.,.
O=C(CNC(=O)c1ccc(F)cc1)N/N=C/c1cn[nH]c1-c1ccccc1,-19,11,-3,4,16*,-2,-3
CCCCn1c(SCC(=O)Nc2cccc(OC)c2)nc2ccc(N3CCOCC3)cc2c1=O,-13,.,6,8,14*,-2,-1
C=CCNC(=O)[C@@H]1C=CCN1S(=O)(=O)c1ccc(F)cc1,.,.,10,.,.,.,.
Cc1ccc2nc(SCC(=O)Nc3ccc(N4CCOCC4)cc3)c(C#N)cc2c1,.,.,-1,12,.,.,.
COc1ccc(-n2nnc(C(C)=O)c2NCc2ccc(F)cc2)cc1,.,.,-103,.,.,.,.
CC1CCN(c2nc3c(c(=O)[nH]2)CCN(Cc2cc(Cl)ccc2O)C3)CC1,.,.,-34,10,.,.,.
CCOC(=O)C1CCN(C(c2cc3cc(C)c(C)cc3[nH]c2=O)c2nnnn2C(C)(C)C)CC1 (centres undefined),.,.,5,15,.,.,.
Cc1ccc(NC(=O)c2ccc(N/N=C/c3cccc(O)c3)c([N+](=O)[O-])c2)cc1,-9,.,-1,13,14*,-2,-5
CC(Oc1ccccc1)C(=O)NC1C(=O)N2C1SC(C)(C)C2C(=O)O (centres undefined),5,-2,-5,7,0,.,.
CCC(C)NC(=O)CSc1nnc(-c2ccoc2C)n1-c1cccc(C)c1 (centres undefined),.,.,16,12,.,.,.
CC1CCc2c(sc3ncn(C4CCN(C(=O)c5ccco5)CC4)c(=O)c23)C1 (centres undefined),.,.,-6,8,.,.,.
Cc1cc(Oc2ccc(-c3nnc(-c4ccccc4)o3)cc2[N+](=O)[O-])ccc1Cl,-2,11,-4,11,14*,-1,2
CC(=O)CSc1nc2ccc(Nc3nc(N4CCOCC4)nc(N4CCOCC4)n3)cc2s1,-6,29,-28,4,-1,.,.
Cc1ccc(NC(=O)c2ccco2)c(NC(=O)c2ccccc2)c1,.,.,-30,8,.,.,.
O=S(=O)(c1ccc(Cl)cc1)N1CCN(c2nc(-c3cccs3)nc3ccccc23)CC1,-5,-15,27,6,15*,-2,6
SMILES,S1P4 antagonist,S1P3 antag,EP2 modulator,EP2 antag,S1P4 agonist,S1P4 agonist cf,S1P1 agonist
Brc1ccc(-c2ccc(/C=N/Nc3nc4ccccc4[nH]3)o2)cc1,13,-3,-24,8,12*,8,24*
CCOC(=O)c1sc(NC(=S)NC(=O)c2ccco2)nc1C,-1,-2,15,7,34*,-3,-2
C=CCn1c(SCC(=O)Nc2nnc(CC)s2)nnc1-c1ccco1,-15,-9,13,13,29*,-1,1
O=C(O)CSc1nnc(-c2cccc(S(=O)(=O)N3CCOCC3)c2)n1-c1cccc(Cl)c1,-2,8,18,5,15*,0,1
COCn1c(-c2cccc(Br)c2)nc2ccccc21,15,23,.,5,82*,0,7
CN1C(=O)OC2(C)CCc3ccccc3C12C (centres undefined),-16,22,8,3,22*,-1,-2
Cn1c(=S)c2[nH]c(SCCN3CCCC3)nc2n(C)c1=O,3,-29,18,5,-2,.,.
COc1ccc(C)cc1NC(=O)c1ccc2c(SCC(=O)O)c3c(nc2c1)CCCC3,-12,-20,10,3,45*,-2,-3
COC(=O)[C@H]1CN(C(=O)CN2CCCC2=O)C[C@@H]1c1ccc(F)cc1,.,.,-9,8,.,.,.
CCOC(=O)N1CCN(Cc2nc(-c3ccc(OC)cc3)no2)CC1,-16,2,.,11,2,.,.
CC(=O)NCCCc1nc2ccccc2n1Cc1c(F)cccc1Cl,-10,3,7,2,52*,-2,-6
O=C(c1csc2c1CCCC2)N1CCC(c2ccnc3nc(C(F)(F)F)nn23)CC1,.,.,-47,.,.,.,.
CC(C)CC(=O)Nc1ccc(-c2nnn(CC(=O)NCc3ccco3)n2)cc1,-4,-10,-25,4,14*,-2,-5
O=C(CSc1nnc(COc2cccc3ccccc23)o1)Nc1cccc(Cl)c1,.,.,-88,9,.,.,.
Cc1cc2c(s1)c1cnn(CC(=O)NC(C)C)c(=O)c1n2Cc1ccc(F)cc1,.,.,-19,.,.,.,.
Clc1ccc(C2CC(c3cccs3)n3ncnc3N2)c(Cl)c1 (centres undefined),5,11,-41,3,27*,-2,-5
O=C(Nc1ccc(Cl)cc1)C1CCC(=O)N1Cc1ccccc1Cl (centres undefined),3,.,5,15,-1,.,.
CCN(c1ccccc1)S(=O)(=O)c1cc([N+](=O)[O-])ccc1N,-8,-2,24,5,17*,19*,-5
COc1cc(OC)c2c(=O)cc(-c3ccccc3)oc2c1,3,-14,-6,.,1,.,.
COc1ccc(-n2cc(CNCCc3cscn3)c(-c3ccccc3Cl)n2)cc1,-9,-8,-13,6,112*,-1,-4
CCC(C)(C)n1nnnc1C(c1cccnc1)N1CCN(c2cccc(C(F)(F)F)c2)CC1 (centres undefined),-7,.,12,14,15*,0,-9
CC(=O)N=c1c(C#N)cc2c(=O)n3ccccc3nc2n1CCCOC(C)C,-22,-3,-9,12,16*,4,1
O=C(NCc1ccncc1)C12CC3CC(CC(C3)C1)C2,-3,-30,-5,2,1,.,.
CC(C)(C)c1ncc(C(=O)Nc2cccc(C(=O)N3CCCCC3)c2)cn1,.,.,-37,9,.,.,.
Nc1nc2c(s1)COc1ccccc1-2,-23,-23,-49,10,-1,.,.
